Pf growth 96h = inhibits malaria parasite growth, 96 h. P. falciparum luciferase reporter growth, 96 h. Potency, µM (doses to about 28.7 µM), for inactives: at the top dose activity change, negative = inhibition, usual class: inhibitors. actives 6.9% (n = 320,000). AID 504834; further: potency means the concentration at half of the fitted maximal effect; on the % scale 0 is the no-effect control and ±100 the full control effect
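Infected RBCs, 2% Hct / 0.05% parasitemia final; luciferase-reporter P. falciparum; cpd 96 h, 37 C, 5% CO2; luciferase detection reagent; luminescence.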
Lassa entry inh = blocks Lassa virus binding to or entry into cells; Lassa virus pseudotype entry inhibition, cell reporter; Potency, µM (doses to about 37.9 µM), inactives show top-dose activity change, negative = inhibition, usual class: inhibitors; actives 1.2% (n = 300,000); AID 540256; calls by dose curve; tested in HEK293 cells; further: potency means the concentration at half of the fitted maximal effect; on the % scale 0 is the no-effect control and ±100 the full control effect; nearly all actives have a fitted effect of over 50% in size
MARV entry inh = inhibitors of Marburg virus binding or cell entry. Marburg virus pseudotyped entry inhibition, cell reporter. Potency, µM (highest dose often 37.8 µM), inactives show at the highest dose activity change, negative = inhibition, most hits filed as inhibitors. actives 1.8% (n = 300,000); calls by dose curve; tested in HEK293 cells; further: potency means the concentration at half of the fitted maximal effect; on the % scale 0 is the no-effect control and ±100 the full control effect
Pf growth 48h = inhibits P. falciparum growth in the first generation, 48 h | actives 5.9% (n = 310,000) | Potency, µM (series often up to 28.7 µM), for inactives: at the top dose activity change, negative = inhibition, usual class: inhibitors | P. falciparum luciferase growth in erythrocytes, 48 h; further: potency means the concentration at half of the fitted maximal effect; on the % scale 0 is the no-effect control and ±100 the full control effect
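Cell-based growth assay: transgenic P. falciparum expressing firefly luciferase, cultured in red cells within RPMI 1640 containing 0.5% w/v Albumax, 24 mM bicarbonate and gentamycin. A drop in luciferase activity indicates inhibition.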
CHX counter = affects cycloheximide protein synthesis inhibition readout, counter-screen. cell reporter, cycloheximide protein synthesis inhibition counterscreen. max response, %. AID 2314. actives 12% (n = 300,000); in the data active means max response mostly above about 13%, no sharp cut-off; inactive means mostly below about 14%; further: read at 38.3 µM for the half of the compounds with a filed dose; 0% is about no effect
Shiga toxin inh = blocks Shiga toxin action in Vero cells; inhibition, % at 38.7 µM; Vero cells, Shiga toxin protein synthesis inhibition reporter; actives 9.2% (n = 290,000); in the data active means inhibition mostly above about 28%, no sharp cut-off; inactive means mostly below about 43%; further: 0% is about no effect
* hit, by the source's call; ? = inconclusive; / = no result shown; [ ] = remark or other dose. Most compounds without a hit are left out; they make up all but 19% or so of the library. Unless noted, the call rests on the fitted dose curve; in most records, active means well fitted inhibition curve with a large enough effect; inconclusive means small, poorly fitted or top-dose-only effect, or another doubt; inactive means no such curve, though single readings can be large or run the other way.

SMILES	Pf growth 96h	Lassa entry inh	MARV entry inh	Pf growth 48h	CHX counter	Shiga toxin inh
CC(C)(C)OC(=O)NCCCC[C@H](NC(=O)c1nc[nH]c1C(=O)NCc1ccccc1)C(=O)OC(C)(C)C	?	/	/	?	9	-11
Cc1c(C(=O)C(=O)N2CCN(Cc3ccc4c(c3)OCO4)CC2)c2ccccc2n1C	-18%	/	/	?	-3	-13
O=C(O)/C=C\c1cccc(-n2cnnn2)c1	4%	-5%	?	14%	0	24
CC(=O)Nc1ccc(Nc2ncnc3c2cnn3C)cc1	/	6%[46.1 µM]	/	/	/	/
O=C1c2cccc3c(N4CCCCC4)ccc(c23)C(=O)N1c1cccc(O)c1	10%	/	?	?	61*	90*
O=C(COc1ccc(/C=N/NC(=O)CSCc2ccc([N+](=O)[O-])cc2)cc1)NCc1ccco1	?	?	11µM*	-4%	5	-4
Cc1c(NC(=O)c2cn3ccccc3n2)cccc1-n1cnnn1	50%	12%[46.1 µM]	8%[46.1 µM]	70%	15*	33
Cc1ccc2cc(C)c3nnc(SCC(=O)N4CCN(C(=O)c5ccco5)CC4)n3c2c1	/	-11%	-13%	13µM*	10	-10
Cc1ccccc1S(=O)(=O)Nc1cccnc1	21%	4%	-1%[46.1 µM]	-19%	-2	-10
c1ccc(-c2csc3ncnc(N4CCc5ccccc5C4)c23)cc1	12µM*	?	?	12µM*	2	14
COc1ccc(N/N=C/c2c(C(=O)O)ccc3ccccc23)cc1	7.4µM*	/	/	2.6µM*	22*	27*
O=C(Nc1ccc(F)cc1)OC1CN2CCC1CC2 (centres undefined)	57%	2%	0%[46.1 µM]	63%	10	-7
O=C(Cc1ccc(N2CCNC2=O)cc1)N1CCCC(Nc2ccc(F)c(F)c2)C1 (centres undefined)	?	-1%[46.1 µM]	?	?	-2	12
COc1ccc(CC(=O)Nc2ccc3nc(SC)sc3c2)cc1OC	?	3%[46.1 µM]	-13%[46.1 µM]	-18%	-2	42
O=C(CCn1c(=S)oc2ccccc21)Nc1cc([N+](=O)[O-])ccc1F	-4%	/	/	8.3µM*	-2	-4
Nc1ccc(C2=Nc3cccc4cccc(c34)N2)cc1	20%	-9%	-35%	?	8	7
Cc1onc(-c2ccccc2)c1C(=O)NCc1cccnc1	/	8%	1%	-1%	-1	-13
CCCCc1noc(-c2c(-c3ccccc3Cl)noc2C)n1	9%	?	2%[46.1 µM]	?	11	12
Cc1ccccc1S(=O)(=O)Oc1ccc2ccc(O)cc2c1	116%	/	/	56%	32*	/
C#CCCCO/N=C1/C[C@@H](O)[C@@H](O)[C@@H]2[C@@H]3C(=O)N(C4CCCCC4)C(=O)[C@H]3CC[C@@H]12	/	/	43%[14.2 µM]	/	/	/
O=C1CCC(=O)N1CC(O)COc1ccccc1 (centres undefined)	-12%	/	/	9%	-3	3
CCn1cc(C(=O)N2CCOCC2)c(=O)c2cc(S(=O)(=O)N(C)C3CCCCC3)ccc21	?	/	/	-13%	-3	-11
CN(C(=O)c1ccc2c(c1)N(Cc1cccc(Cl)c1)C(=O)c1ccccc1S2(=O)=O)C1CCCCC1	/	10µM*	/	/	/	/
O=C(N/N=C/c1cccc(O)c1)c1ccccc1O	3%	/	/	18%	49*	68*
CCCSc1ccc([C@@H]2[C@@H]3C(=O)N(C)C(=O)[C@@H]3[C@]3(C(=O)OC)CCCN23)cc1OC	8.3µM*	/	/	12µM*	/	/
SMILES	Pf growth 96h	Lassa entry inh	MARV entry inh	Pf growth 48h	CHX counter	Shiga toxin inh
O=C(NCc1cccnc1)c1cc(Sc2ccc(F)cc2F)nc2ccccc12	-19%	?	11µM*	?	-2	-8
Cc1ccc(-c2nn(-c3cccc(F)c3)cc2CN2CCN(c3ccccn3)CC2)o1	-26%[5.75 µM]	/	/	?	-1	2
O=[N+]([O-])c1ccc2cn[nH]c2c1	29%	-13%	-6%	17%	-2	-10
CCc1noc(C)c1C(=O)NC1CC(C)(C)Cc2c1cnn2-c1ccccc1 (centres undefined)	9.3µM*	/	/	-23%	-3	-6
Fc1cc2[nH]c(=S)[nH]c2c(Br)c1N1CCSCC1	?	/	/	-4%	9.2*	47
CCCOc1ccc([N+](=O)[O-])cc1C1NC(=S)NC(c2ccccc2)=C1C(=O)OCC (centres undefined)	?	?	?	?	-2	-5
Cc1nc(N)sc1C(=O)Nc1ccccc1	?	?	?	120%	35*	68*

Screening results deposited in PubChem by National Center for Advancing Translational Sciences (NCATS).
